Measured values published in the supplement of paper PMC6897291.

What was measured:
U-2932 [1] = test: growth inhibition by drug alone (1 - RLU/untreated control) (fraction); higher = stronger inhibition; details: 177Lu-lilotomab satetraxetan 0 ug/ml
In short: (§1)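 RIVA or U-2932 cells were left untreated or pretreated for 18 h with a radiolabelled anti-CD37 antibody conjugate (~600 MBq/mg) at 0.5 µg/ml for RIVA or 1 µg/ml for U-2932. The cells were then washed and seeded at 3,000 cells/well on plates pre-printed with the Selleck Cambridge Cancer Compound library, dosed at 10/100 nM for RIVA and 10/1,000 nM for U-2932. From day 3, RealTime-Glo luminescence was read daily after 1 h at 37°C. Growth inhibition was taken as one minus RLU over the mean of the untreated no-drug wells, of which there were 48 per plate.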

RIVA [2] = test: as above; details: 177Lu-lilotomab satetraxetan 0 ug/ml
In short: as §1

U-2932 [3] = test: growth inhibition by drug plus 177Lu-lilotomab satetraxetan (1 - RLU/untreated control) (fraction); higher = stronger inhibition; details: 177Lu-lilotomab satetraxetan 1 ug/ml
In short: as §1

RIVA [4] = test: as above; details: 177Lu-lilotomab satetraxetan 0.5 ug/ml
In short: as §1

Row | Compound | growth inhibition by drug alone (U-2932 [1]; 10 nM, time (day): 3) | growth inhibition by drug alone (U-2932 [1]; 10 nM, time (day): 4) | growth inhibition by drug alone (U-2932 [1]; 10 nM, time (day): 5) | growth inhibition by drug alone (U-2932 [1]; 10 nM, time (day): 6) | growth inhibition by drug alone (U-2932 [1]; 1000 nM, time (day): 3) | growth inhibition by drug alone (U-2932 [1]; 1000 nM, time (day): 4) | growth inhibition by drug alone (U-2932 [1]; 1000 nM, time (day): 5) | growth inhibition by drug alone (U-2932 [1]; 1000 nM, time (day): 6) | growth inhibition by drug alone (RIVA [2]; 10 nM, time (day): 3) | growth inhibition by drug alone (RIVA [2]; 10 nM, time (day): 4) | growth inhibition by drug alone (RIVA [2]; 10 nM, time (day): 5) | growth inhibition by drug alone (RIVA [2]; 10 nM, time (day): 6) | growth inhibition by drug alone (RIVA [2]; 100 nM, time (day): 3) | growth inhibition by drug alone (RIVA [2]; 100 nM, time (day): 4) | growth inhibition by drug alone (RIVA [2]; 100 nM, time (day): 5) | growth inhibition by drug alone (RIVA [2]; 100 nM, time (day): 6) | growth inhibition by drug plus 177Lu-lilotomab satetraxetan (U-2932 [3]; 10 nM, time (day): 3) | growth inhibition by drug plus 177Lu-lilotomab satetraxetan (U-2932 [3]; 10 nM, time (day): 4) | growth inhibition by drug plus 177Lu-lilotomab satetraxetan (U-2932 [3]; 10 nM, time (day): 5) | growth inhibition by drug plus 177Lu-lilotomab satetraxetan (U-2932 [3]; 10 nM, time (day): 6) | growth inhibition by drug plus 177Lu-lilotomab satetraxetan (U-2932 [3]; 1000 nM, time (day): 3) | growth inhibition by drug plus 177Lu-lilotomab satetraxetan (U-2932 [3]; 1000 nM, time (day): 4) | growth inhibition by drug plus 177Lu-lilotomab satetraxetan (U-2932 [3]; 1000 nM, time (day): 5) | growth inhibition by drug plus 177Lu-lilotomab satetraxetan (U-2932 [3]; 1000 nM, time (day): 6) | growth inhibition by drug plus 177Lu-lilotomab satetraxetan (RIVA [4]; 10 nM, time (day): 3) | growth inhibition by drug plus 177Lu-lilotomab satetraxetan (RIVA [4]; 10 nM, time (day): 4) | growth inhibition by drug plus 177Lu-lilotomab satetraxetan (RIVA [4]; 10 nM, time (day): 5) | growth inhibition by drug plus 177Lu-lilotomab satetraxetan (RIVA [4]; 10 nM, time (day): 6) | growth inhibition by drug plus 177Lu-lilotomab satetraxetan (RIVA [4]; 100 nM, time (day): 3) | growth inhibition by drug plus 177Lu-lilotomab satetraxetan (RIVA [4]; 100 nM, time (day): 4) | growth inhibition by drug plus 177Lu-lilotomab satetraxetan (RIVA [4]; 100 nM, time (day): 5) | growth inhibition by drug plus 177Lu-lilotomab satetraxetan (RIVA [4]; 100 nM, time (day): 6)
1 | NC(=O)c1ccc2nc(-c3ccc(Oc4ccc(Cl)cc4)cc3)[nH]c2c1 | 0.00125 | 0.0235 | 0.00264 | -0.0848 | -0.16 | -0.101 | -0.0954 | -0.129 | -0.00863 | -0.0511 | -0.0793 | -0.24 | -0.111 | -0.096 | -0.133 | -0.184 | 0.0152 | 0.0513 | 0.0592 | 0.129 | -0.283 | -0.107 | -0.0258 | 0.0425 | 0.4 | 0.51 | 0.52 | 0.516 | 0.455 | 0.517 | 0.523 | 0.501
2 | CC1(CN2CCC(n3c(=O)[nH]c4ccccc43)CC2)OCc2ccccc2-n2cccc21 (configuration not stated) | -0.00689 | -0.027 | -0.0586 | -0.0906 | -0.241 | -0.0399 | -0.126 | -0.115 | -0.0853 | -0.102 | -0.143 | -0.225 | -0.307 | -0.303 | -0.319 | -0.374 | -0.0386 | 0.0346 | 0.0781 | 0.0987 | -0.0292 | 0.0476 | 0.0675 | 0.175 | 0.576 | 0.59 | 0.612 | 0.612 | 0.521 | 0.568 | 0.6 | 0.609
3 | COc1c(C)c2c(c(O)c1C/C=C(\C)CCC(=O)OCCN1CCOCC1)C(=O)OC2 [Mycophenolate mofetil (CellCept)] | 0.0454 | 0.0504 | -0.00114 | -0.00474 | 0.727 | 0.792 | 0.743 | 0.673 | 0.15 | 0.0186 | -0.0505 | -0.245 | 0.284 | 0.214 | 0.154 | 0.0335 | 0.0524 | 0.064 | 0.0624 | 0.115 | 0.826 | 0.893 | 0.89 | 0.878 | 0.413 | 0.511 | 0.534 | 0.55 | 0.554 | 0.581 | 0.583 | 0.539
4 | CC(C)CC(=O)Nc1n[nH]c2c1CN(C(=O)C1CCN(C)CC1)C2(C)C | 0.109 | 0.0893 | 0.0354 | -0.0355 | 0.595 | 0.787 | 0.911 | 0.958 | 0.109 | 0.0478 | 0.0236 | -0.141 | 0.546 | 0.346 | 0.355 | 0.378 | 0.0658 | 0.101 | 0.0816 | 0.125 | 0.692 | 0.855 | 0.93 | 0.967 | 0.403 | 0.515 | 0.533 | 0.549 | 0.35 | 0.419 | 0.465 | 0.517
5 | CN1C(=O)C(Cc2c[nH]c3ccccc23)NC1=S (configuration not stated) [Necrostatin-1] | 0.00216 | -0.00946 | -0.022 | -0.0551 | -0.0606 | -0.0746 | -0.132 | -0.0624 | -0.0747 | -0.159 | -0.218 | -0.441 | -0.34 | -0.362 | -0.408 | -0.562 | -0.059 | -0.0156 | 0.00349 | 0.0946 | -0.0506 | 0.00685 | 0.0586 | 0.224 | 0.451 | 0.501 | 0.519 | 0.523 | 0.368 | 0.476 | 0.476 | 0.476
6 | O=C(NC1CCNCC1)c1n[nH]cc1NC(=O)c1c(Cl)cccc1Cl | 0.0998 | 0.0607 | 0.0482 | 0.00372 | 0.953 | 0.964 | 0.972 | 0.975 | 0.0833 | 0.0499 | 0.00549 | -0.171 | -0.131 | -0.1 | -0.185 | -0.425 | 0.0507 | 0.0657 | 0.0758 | 0.0972 | 0.947 | 0.964 | 0.971 | 0.977 | 0.495 | 0.577 | 0.593 | 0.579 | 0.503 | 0.57 | 0.566 | 0.533
7 | CCc1ccc(CCOc2ccc(CC3SC(=O)NC3=O)cc2)nc1 (configuration not stated) [Pioglitazone (Actos)] | -0.11 | -0.125 | -0.103 | -0.0806 | -0.0965 | -0.0693 | -0.0516 | 0.0915 | -0.15 | -0.212 | -0.202 | -0.191 | -0.391 | -0.381 | -0.369 | -0.359 | -0.113 | -0.0372 | 0.0193 | 0.114 | -0.102 | -0.0405 | 0.0194 | 0.192 | 0.53 | 0.578 | 0.604 | 0.598 | 0.416 | 0.476 | – | –
